GCN5L2 inh-1: blocks human GCN5L2 histone acetyltransferase. 0.21% of 390,000 active. GCN5L2 HAT assay, ThioGlo1 CoA-SH fluorescence. Q92830. Potency, µM (titrated, usually from 58.9 µM), usual class: inhibitors
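Compounds, pin-transferred from DMSO stocks, meet 20nM GCN5L2 for 15 min before the reaction begins with H3(1-25) peptide (75uM) and acetyl-CoA (70uM). Thiol-reactive ThioGlo1 reports CoA release over 20 min at room temperature.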
rTrxR1 inhibitor: rat TrxR1 inhibition; recombinant rTrxR1, NADPH fluorescence consumption, selenite substrate; AID 588453; Potency, µM (top dose mostly 114 µM), actives largely listed as inhibitors; 1% of 390,000 active; O89049; also: nearly all actives have a fitted effect of over 65% in size
Target sequence (O89049 whole entry, looked up): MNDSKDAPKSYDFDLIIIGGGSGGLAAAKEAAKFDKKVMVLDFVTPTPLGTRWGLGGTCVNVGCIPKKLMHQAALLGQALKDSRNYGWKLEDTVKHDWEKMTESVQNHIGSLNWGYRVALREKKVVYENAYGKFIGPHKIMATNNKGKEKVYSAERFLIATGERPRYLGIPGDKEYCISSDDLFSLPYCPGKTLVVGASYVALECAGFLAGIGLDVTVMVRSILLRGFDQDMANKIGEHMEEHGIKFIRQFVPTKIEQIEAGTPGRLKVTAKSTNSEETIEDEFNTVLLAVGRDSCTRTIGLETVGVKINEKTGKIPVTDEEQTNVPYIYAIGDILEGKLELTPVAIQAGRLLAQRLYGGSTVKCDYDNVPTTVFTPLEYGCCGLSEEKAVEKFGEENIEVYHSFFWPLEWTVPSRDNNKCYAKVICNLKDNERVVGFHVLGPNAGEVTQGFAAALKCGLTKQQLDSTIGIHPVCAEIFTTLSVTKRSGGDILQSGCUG
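Rat TrxR1 (90 nM in the dispensed reagent) was pre-reduced with 400 uM NADPH for 5 min at room temperature, then incubated with compound for 15 min. After 400 uM selenite was added, NADPH fluorescence (Ex 340/Em 450 nm) was followed for 8 min.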
GLS inhibitor: glutaminase GLS (human) inhibition; Potency, µM (titrated, usually from 45.5 µM), usual class: inhibitors; GLS enzymatic activity, qHTS titration; AID 624170; 0.21% of 410,000 active
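Glutamate formation by hKGA was monitored fluorometrically using coupled glutamate oxidase, HRP and Amplex Red. Substrate was added as 1 mM L-glutamine solution; incubation was 30 min at RT after an initial read.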
TrxR1 substrate: rat thioredoxin reductase 1 substrate activity | O89049 | purified TrxR1 substrate turnover, NADPH consumption readout | Potency, µM (titrated, usually from 114 µM) | 0.01% of 390,000 active; also: nearly all actives have a fitted effect of over 50% in size
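Rat TrxR1, dispensed at 90 nM, was prereduced with 400 uM NADPH (final) for 5 min at ~22 deg C, then incubated with compound 15 min before 400 uM selenite. A first-read NADPH fluorescence drop versus no-compound background flagged substrates.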
VDR inh: blocks the human vitamin D receptor | P11473 | VDR-SRC2-3 peptide fluorescence polarization, 2 h | Potency, µM, actives largely listed as inhibitors | 0.93% of 400,000 active | AID 504847
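Two reagent solutions held at 4 deg C in the dark were dispensed, compounds pinned at 23 nl, and the mixture incubated 2 h at room temperature. Read-out: fluorescence polarization of VDR–SRC2-3 peptide binding.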
Sfp inh: blocks B. subtilis Sfp PPTase activity | Biochemical Sfp PPTase activity, qHTS | 3.5% of 310,000 active | Q9F4F7 | Potency, µM, hits mostly inhibitors;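 also: the enzyme is Sfp with the accession as filed and its product quenches rhodamine fluorescence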
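Step 1, compound plus 15 nM Sfp-PPTase, 15 min, room temperature. Step 2, add rhodamine-CoA (5 uM) and BHQ-2-YbbR (12.5 uM). Step 3, read 525/598 nm fluorescence at 0 and 30 min.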
Sfp PPTase conf: Sfp phosphopantetheinyl transferase inhibition, confirmation; 79% of 380 active; AID 2701; Sfp PPTase enzymatic assay, qHTS titration; shares compounds with Sfp inh; Potency, µM (series often up to 114 µM), actives largely listed as inhibitors
Target sequence (Q9F4F7 whole entry, looked up): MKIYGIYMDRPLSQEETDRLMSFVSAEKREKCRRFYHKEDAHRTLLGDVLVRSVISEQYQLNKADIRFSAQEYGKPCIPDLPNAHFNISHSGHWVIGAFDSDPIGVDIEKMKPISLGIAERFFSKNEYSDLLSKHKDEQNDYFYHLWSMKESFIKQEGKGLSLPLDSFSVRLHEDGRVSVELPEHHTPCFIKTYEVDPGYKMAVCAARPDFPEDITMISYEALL
Sfp PPTase gel: Blocks Sfp PPTase activity, gel read-out; Potency, µM, most hits filed as inhibitors; shares compounds with Sfp inh; purified Sfp, gel-based phosphopantetheinylation read-out; 20% of 210 active;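 active = potency below 100 µM; inconclusive = dose-dependent response but potency above 100 µM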;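 also: potency is an IC50 for inhibitors of Sfp transfer activity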
GCN5L2 inh-2: human KAT2A HAT inhibition, hit confirmation; shares compounds with GCN5L2 inh-1; GCN5L2 HAT, ThioGlo1 CoA fluorescence, 20 min; Potency, µM, usual class: inhibitors; 70% of 140 active
VDR confirm: inhibits human vitamin D receptor, primary hit validation. shares compounds with VDR inh. 89% of 840 active. Potency, µM, usual class: inhibitors. VDR-coactivator inhibition assay, qHTS confirmation
VDR FP fluor: blocks human VDR-coactivator binding in fluorescein assay; 48% of 840 active; Potency, µM (titrated, usually from 57.1 µM), hits mostly inhibitors; VDR-coactivator binding, fluorescein fluorescence polarization; shares compounds with VDR inh
VDR bla reporter: confirmation of human vitamin D receptor inhibitors in reporter cells; shares compounds with VDR inh; VDR beta-lactamase reporter cells, FRET ratio; cells co-treated with VDR agonist LG190178; Potency, µM (top dose mostly 46.1 µM), actives largely listed as inhibitors; 23% of 840 active; AID 602202
VDR viability: cytotoxic in counter-screen for VDR inhibitors; Potency, µM (titrated, usually from 48.3 µM), hits mostly cytotoxic; shares compounds with VDR inh; cytotoxicity counter-screen, cell viability, qHTS; 18% of 840 active; also: nearly all actives have a fitted effect of over 75% in size
Hits are given with their value; – = inactive; ? = inconclusive; · = not tested or not shown; ! = not confirmed by another sample. A selection: hits, their analogues and other compounds. The true share with any hit is near 3.8%. Unless noted, calls follow the shape of the dose curve; as a rule, active = well fitted curve in the direction sought with a large enough effect; inconclusive = small, poorly fitted or top-dose-only effect, or another doubt; inactive = no such curve, though single readings can be large; an effect the other way counts as inactive or inconclusive.

SMILES	GCN5L2 inh-1	rTrxR1 inhibitor	GLS inhibitor	TrxR1 substrate	VDR inh	Sfp inh	Sfp PPTase conf	GCN5L2 inh-2	others
c1csc(-c2nc3ccccc3s2)c1	–	–	–	–	–	35.5µM	46.9µM	·	Sfp PPTase gel=?
COc1cc(N=c2c([N+](=O)[O-])nn(-c3ccc4c(c3)OCCO4)n2O)cc(OC)c1	–	–	–	–	–	–	·	·
Cc1nc2ccn(Cc3cccs3)c(=O)c2cc1C(=O)N1CCN(c2ccc(F)cc2)CC1	–	–	–	–	–	·	·	·
CC(NC(=O)c1sc2cc([N+](=O)[O-])ccc2c1Cl)C(C)(C)C (stereo not drawn)	?	?	–	–	?	7.94µM	0.527µM	3.63	Sfp PPTase gel=0.69µM;VDR confirm=5.62;VDR FP fluor=3.16µM;VDR bla reporter=–;VDR viability=–
CC(C)(C)c1cc(-c2csc(Nc3ccccc3)[n+]2Cc2ccc(C(=O)O)cc2)cc(C(C)(C)C)c1O	22.4µM	–	–	–	79.4µM	–	·	18.2
Cc1cc[n+](CC[n+]2ccc(C)cc2)cc1	?	–	–	–	–	·	·	·
Cc1nn(C)c(C)c1/C=C(/C(=O)C(C)(C)C)n1cncn1	–	–	–	–	–	–	·	·
CN=c1nc(-c2ccccc2)n(-c2ccccc2)s1	2.24µM	?	?	–	50.1µM	·	0.835µM	2.57
Cc1ccc(CCNC(=O)CCS(=O)(=O)c2ccc(Br)cc2)cc1	–	–	–	–	–	–	·	·
Cc1cccn2c(=O)c(/C=C(\C#N)C(=O)NC3CCS(=O)(=O)C3)c(N3CCC(C(N)=O)CC3)nc12 (stereo not drawn)	–	–	–	–	–	–	·	·
COc1ccc2c(c1OC)C(=O)OC2n1c(O)c(N=NC(C)=O)c2ccccc21 (stereo not drawn)	–	–	–	–	–	–	·	·
Cc1ccc(C(=O)N2CCN(c3ccccc3)CC2)cc1NC(=O)c1nsc2ccccc12	–	–	–	–	–	·	·	·
CCOC(=O)c1c(NC(=O)c2cc(-c3cccc(Cl)c3)on2)sc(C)c1C	–	–	–	–	–	·	·	·
Cc1ccc(N2CN(CCC3=CCCCC3)CNC2=S)cc1	–	–	–	–	–	–	·	·
c1ccc(Cc2nn3c(COc4ccccc4)nnc3s2)cc1	–	–	–	–	79.4µM	14.1µM	18.7µM	·	VDR confirm=23.8;VDR FP fluor=?;VDR bla reporter=–;VDR viability=–
CC1=CC2=NC(=O)/C(=C\c3ccc(-c4ccc(Cl)cc4)o3)C(=N)N2O1	–	·	·	·	·	–	·	·
CCN1CCN(C(=S)c2ccc(O)cc2)CC1	–	–	–	–	79.4µM	2.82µM	8.35µM	·
O=C(O)/C=C/C(=O)Nc1ccc2nccnc2c1	–	–	–	–	–	–	·	·
c1ccc2sc(SN3CCOCC3)nc2c1	?	?	–	–	?	–	·	14.5
O=C(O)/C=C/C(=O)Nc1ccc(C(=O)c2ccccc2)cc1	–	–	–	–	?	–	·	·
O=C(CN1C(=O)/C(=C2\SC(=S)N(CCS(=O)(=O)O)C2=O)c2ccccc21)Nc1cccc(Br)c1	20µM	?	–	–	?	56.2µM	·	11.5
COc1ccc2nc(S(=O)Cc3ncc(C)c(OC)c3C)[nH]c2c1 (stereo not drawn)	?	–	–	–	89.1µM!	20µM!	37.3µM	·	VDR confirm=2.67;VDR FP fluor=?;VDR bla reporter=–;VDR viability=–
O=C(CSc1nc2[nH]ncc2c(=O)[nH]1)Nc1cccc([N+](=O)[O-])c1	–	–	–	–	–	·	·	·
CCc1c(C)sc(NC(=O)c2ccoc2C)c1C(N)=O	?	–	?	–	35.5µM	11.2µM	8.35µM	·	VDR confirm=6.7;VDR FP fluor=?;VDR bla reporter=–;VDR viability=–
CCc1ccc(S(=O)(=O)/N=C2/C=C(Sc3ncn[nH]3)C(=O)c3ccccc32)cc1	31.6µM	?	–	7.94µM	25.1µM	3.55µM	·	4.57
SMILES	GCN5L2 inh-1	rTrxR1 inhibitor	GLS inhibitor	TrxR1 substrate	VDR inh	Sfp inh	Sfp PPTase conf	GCN5L2 inh-2	others
COc1ccc(-c2ccc(OC)cc2)cc1	–	–	–	–	–	–	·	·
CN1CCN(C(=S)c2ccc(Br)cc2)CC1	–	–	–	–	?	1.26µM	13.2µM	·
Cc1ccc(-c2cnc(-c3ccncc3)o2)cc1	?	?	–	–	–	56.2µM	–	18.2	Sfp PPTase gel=–
CCOc1cc(/C=C2\C(=O)N(c3nc(-c4ccc(Br)cc4)cs3)N=C2c2ccccc2)ccc1O	?	–	–	–	–	–	·	5.13
CCN(CC)c1ccc2cc(NC(=O)CCC(=O)O)c(=O)oc2c1	20µM	–	–	–	–	–	·	32.4
CC(=O)Nc1ccc(S(=O)(=O)O)c2cc(S(=O)(=O)O)c(N=Nc3ccc(N=Nc4ccc(S(=O)(=O)O)cc4)c4ccc(S(=O)(=O)O)cc34)c(O)c12	·	–	·	–	·	·	·	·
CN(C)c1ccc(C(=S)N2CCN(Cc3ccccc3)CC2)cc1	–	–	–	–	50.1µM	2.24µM	11.8µM	·
COC(=O)c1cccc(-n2c(CCC(=O)O)ccc2-c2cccs2)c1	?	?	–	–	–	3.98µM	21µM	·	Sfp PPTase gel=?
CCOC(=O)c1c(N)sc2c1CCN(Cc1ccccc1)C2	–	–	–	–	39.8µM	10µM	21µM	·
Cc1cccc[n+]1CC(=O)/C=C1\N(C)c2ccccc2C1(C)C	–	–	–	–	–	–	·	·
C=CCn1c(SCC(=O)Nc2cc(Cl)ccc2C(=O)O)nc2sc(C)c(C)c2c1=O	31.6µM	–	?	–	–	·	·	?
O=C(Nc1nnc(COc2ccc(Cl)cc2)s1)c1ccco1	–	–	–	–	28.2µM	7.08µM	5.91µM	·	VDR confirm=4.23;VDR FP fluor=?;VDR bla reporter=–;VDR viability=–
CN(/C(=N/S(=O)(=O)c1ccccc1)c1ccccc1)S(=O)(=O)c1ccccc1	–	–	–	–	–	–	·	·
Cc1cccc(NC(=O)COC(=O)c2ccc(C)c(S(=O)(=O)N3CCCCC3)c2)c1	–	–	–	–	–	·	·	·
O=C(N/N=C/c1ccc(-c2ccc(S(=O)(=O)Nc3ncccn3)cc2)o1)c1cc2ccccc2cc1O	?	?	?	–	–	50.1µM	·	?

Screens as filed in PubChem BioAssay.
